Laboratory results: PubChem BioAssay (EPA / NIEHS)
Activity calls are given as the source filed them. Rule for the calls: active = hit-call score of the fitted dose curve at least 0.9, where 1 is the maximum; inactive = score below 0.9.

Tests used:
[1] = CCTE_Deisenroth_DEVTOX-GLR_Endo_CellCount: Viability Assessment in CCTE's DevTox GLR-Endo Assay, Deisenroth Lab (AID 2284420)
In short: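 Percent change in nuclear-stain cell counts versus 0.2% DMSO, from high-content imaging over 5 fields per well. Over a 48 h endoderm differentiation, RUES2-GLR cells received two doses 24 h apart across a 1 nM–200 uM series, with n=4.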

[2] = test system: SRY-box transcription factor 2 (SOX2) Protein Expression, Deisenroth Lab, SOX2 (gene 6657); assay: CCTE_Deisenroth_DEVTOX-GLR_Pluri_SOX2: CCTE's DevTox GLR-Pluri Assay Evaluation of SRY-box transcription factor 2 (SOX2) Protein Expression, Deisenroth Lab (AID 2284428)
In short: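 Percent SOX2+ cells (SOX2+ count per total cells, fluorescent imaging) in RUES2-GLR human pluripotent line, expressed relative to 0.2% DMSO. Compounds dosed twice at 24 h intervals during 48 h, 1 nM - 200 uM, 10 concentrations.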

[3] = CCTE_Deisenroth_DEVTOX-GLR_Pluri_CellCount: Viability Assessment in CCTE's DevTox GLR-Pluri Assay Evaluation of Total Cell Counts, Deisenroth Lab (AID 2284430)
In short: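 RUES2-GLR human pluripotent cells, seeded 24 h, then differentiated 48 h with two chemical exposures 24 h apart; 10-point series 1 nM - 200 uM. Fixed, nuclear-stained, imaged (5 fields/well); nuclei count as % change vs 0.2% DMSO.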

Measured: outcome

CC1(C)[C@@H]2CC[C@@]1(C)C(=O)C2
inactive: all assays above
